CYP2C9 inh: human CYP2C9 inhibition. P11712. CYP2C9 Supersomes, luciferin-H conversion, luminescence. inhibition, % at 5 µM. 96,000 compounds, 20% hits;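 active means blocking of liver enzyme CYP2C9 beyond about 50% at 5 µM, limit read from the data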
Target sequence (P11712 whole entry, looked up): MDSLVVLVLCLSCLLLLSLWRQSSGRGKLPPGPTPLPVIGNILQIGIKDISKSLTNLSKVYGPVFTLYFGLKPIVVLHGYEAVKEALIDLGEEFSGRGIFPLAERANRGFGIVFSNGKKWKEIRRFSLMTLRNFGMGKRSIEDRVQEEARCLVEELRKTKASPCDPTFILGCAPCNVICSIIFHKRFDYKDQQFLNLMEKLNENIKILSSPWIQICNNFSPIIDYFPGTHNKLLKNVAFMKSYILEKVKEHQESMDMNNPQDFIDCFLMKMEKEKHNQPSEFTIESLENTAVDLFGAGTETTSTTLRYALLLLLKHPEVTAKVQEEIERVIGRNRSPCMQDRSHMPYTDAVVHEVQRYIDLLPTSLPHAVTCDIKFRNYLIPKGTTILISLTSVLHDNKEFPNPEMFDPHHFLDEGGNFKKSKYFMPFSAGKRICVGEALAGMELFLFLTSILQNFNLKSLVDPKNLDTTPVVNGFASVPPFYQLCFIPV
PostGolgi ctrl: inhibits growth of the yeast control strain; AID 738; 98,000 compounds, 5% hits; efflux-deficient yeast background strain, growth absorbance A615, 16 h; inhibition, % at 10 µM
CYP2C9 act: CYP2C9 (human) activation. recombinant CYP2C9, luciferin-H conversion, luminescence; stronger effect = higher value; factor 1 = untreated enzyme, 0 = blocked. 96,000 compounds, 1.4% hits. activation factor at 5 µM;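 active means activation factor of 2 or more for CYP2C9 at a 5 µM dose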
CYP2C19 inh: blocks human cytochrome P450 2C19; CYP2C19 Supersomes, luciferin-H EGE luminescence, 30 min; AID 778; inhibition, % at 5 µM; 96,000 compounds, 21% hits;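 active means CYP2C19 inhibition above a set limit at 5 µM in the primary screen, cut at about 50% in these data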
PostGolgi yeast: growth inhibition of a yeast mutant, post-Golgi transport screen. inhibition, % at 10 µM. 98,000 compounds, 0.9% hits. AID 739. post-Golgi transport phenotypic cell assay;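 further: yeast cells grown in 1536-well plates; yeast grown about 18 h at 30C before absorbance read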
CYP2C19 act: increases human CYP2C19 enzyme activity; P33261; 96,000 tested, under 10 active; activation factor at 5 µM; recombinant CYP2C19, luciferin-H EGE luminescence; stronger effect = higher value; 0 = fully inhibited enzyme, 1 = untreated enzyme;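 active means activation factor of at least 2 at 5 µM in the primary screen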
A number is an active result. These entries were drawn from the full list. Unless noted, no stated cut-off is given here; in the data, active means inhibition above about 30%; inactive means the rest.

What do the screens show for `Cc1ccc(C(=O)NCc2ccc(Cl)c(Cl)c2)o1`?
CYP2C9 inh: inactive; PostGolgi ctrl: inactive; CYP2C9 act: inactive; CYP2C19 inh: 84; PostGolgi yeast: inactive; CYP2C19 act: inactive

What do the screens show for `Cn1c(=O)c2c(nc(SCCN3CCOCC3)n2Cc2cccc3ccccc23)n(C)c1=O`?
CYP2C9 inh: inactive; PostGolgi ctrl: inactive; CYP2C9 act: inactive; CYP2C19 inh: inactive; PostGolgi yeast: inactive; CYP2C19 act: inactive

Results for COc1ccc(CN2CCN(S(=O)(=O)c3ccccc3)CC2)cc1Br ?
CYP2C9 inh: 96.4; PostGolgi ctrl: inactive; CYP2C9 act: inactive; CYP2C19 inh: 98.6; PostGolgi yeast: inactive; CYP2C19 act: inactive

Results for CCOc1cc(/C=C2/SC(=Nc3ccccc3)N(Cc3cccnc3)C2=O)ccc1OCC#N ?
CYP2C9 inh: inactive; PostGolgi ctrl: inactive; CYP2C9 act: inactive; CYP2C19 inh: inactive; PostGolgi yeast: inactive; CYP2C19 act: inactive

What do the screens show for `Cc1ccccc1CNCc1cccnc1`?
CYP2C9 inh: inactive; PostGolgi ctrl: inactive; CYP2C9 act: inactive; CYP2C19 inh: inactive; PostGolgi yeast: inactive; CYP2C19 act: inactive

Results for CCC(=O)N1CCN=C1SCc1ccc(Cl)cc1 ?
CYP2C9 inh: inactive; PostGolgi ctrl: inactive; CYP2C9 act: inactive; CYP2C19 inh: 84; PostGolgi yeast: inactive; CYP2C19 act: inactive

What do the screens show for `O=C(OCCN1C(=O)c2ccccc2C1=O)c1cc(=O)[nH]c2ccccc12`?
CYP2C9 inh: inactive; PostGolgi ctrl: inactive; CYP2C9 act: inactive; CYP2C19 inh: inactive; PostGolgi yeast: inactive; CYP2C19 act: inactive

How did Cc1ccc(S(=O)(=O)NC2(C(F)(F)F)C(=O)Nc3c2c(=O)n(C)c(=O)n3C)cc1 (stereo not given) do in these assays?
CYP2C9 inh: inactive; PostGolgi ctrl: inactive; CYP2C9 act: inactive; CYP2C19 inh: inactive; PostGolgi yeast: inactive; CYP2C19 act: inactive

How did NS(=O)(=O)c1ccc(Nc2nc(-c3ccc(O)cc3O)cs2)cc1 do in these assays?
CYP2C9 inh: 68; PostGolgi ctrl: inactive; CYP2C9 act: inactive; CYP2C19 inh: 79; PostGolgi yeast: inactive; CYP2C19 act: inactive

How did CC(C)OCCCN1CN(S(=O)(=O)c2ccc(Cl)cc2)c2nc3ccccc3nc21 do in these assays?
CYP2C9 inh: inactive; PostGolgi ctrl: inactive; CYP2C9 act: inactive; CYP2C19 inh: inactive; PostGolgi yeast: inactive; CYP2C19 act: inactive

What do the screens show for `O=S(=O)(NCc1cn2ccsc2n1)c1cccs1`?
CYP2C9 inh: inactive; PostGolgi ctrl: inactive; CYP2C9 act: inactive; CYP2C19 inh: inactive; PostGolgi yeast: inactive; CYP2C19 act: inactive

How did Cc1ccc(-c2csc(N3CCC(NS(=O)(=O)c4ccc5c(c4)OCCO5)CC3)n2)cc1 do in these assays?
CYP2C9 inh: 63; PostGolgi ctrl: inactive; CYP2C9 act: inactive; CYP2C19 inh: inactive; PostGolgi yeast: inactive; CYP2C19 act: inactive

Results for CCn1nc(C(=O)Nc2nc3ccc(C)cc3s2)c2ccccc2c1=O ?
CYP2C9 inh: inactive; PostGolgi ctrl: inactive; CYP2C9 act: inactive; CYP2C19 inh: inactive; PostGolgi yeast: inactive; CYP2C19 act: inactive

How did O=C(Nc1nc(-c2ccccc2)ns1)c1cccs1 do in these assays?
CYP2C9 inh: inactive; PostGolgi ctrl: inactive; CYP2C9 act: inactive; CYP2C19 inh: inactive; PostGolgi yeast: inactive; CYP2C19 act: inactive

How did Cc1cc(Nc2ccccc2)n(-c2ccc(Br)cc2)n1 do in these assays?
CYP2C9 inh: 96.9; PostGolgi ctrl: inactive; CYP2C9 act: inactive; CYP2C19 inh: 90.4; PostGolgi yeast: inactive; CYP2C19 act: inactive

What do the screens show for `COc1ccc(CCN2C(=NC(=O)CCC(=O)O)SC3CS(=O)(=O)CC32)cc1` (stereo not given)?
CYP2C9 inh: inactive; PostGolgi ctrl: inactive; CYP2C9 act: inactive; CYP2C19 inh: inactive; PostGolgi yeast: inactive; CYP2C19 act: inactive

Results for CC(NC(=O)c1ccc(N(C)C)cc1)C1CC2CCC1C2 (stereo not given) ?
CYP2C9 inh: inactive; PostGolgi ctrl: inactive; CYP2C9 act: inactive; CYP2C19 inh: inactive; PostGolgi yeast: inactive; CYP2C19 act: inactive

How did O=C1Nc2ncccc2OC1CCO (stereo not given) do in these assays?
CYP2C9 inh: inactive; PostGolgi ctrl: inactive; CYP2C9 act: inactive; CYP2C19 inh: inactive; PostGolgi yeast: inactive; CYP2C19 act: inactive

How did CCOC(=O)c1c(N)sc(C(=O)N2CCCC2)c1C do in these assays?
CYP2C9 inh: inactive; PostGolgi ctrl: inactive; CYP2C9 act: inactive; CYP2C19 inh: inactive; PostGolgi yeast: inactive; CYP2C19 act: inactive

How did COC(=O)Cc1c(C)nc2nc(NCc3cccc([N+](=O)[O-])c3)[nH]n2c1=O do in these assays?
CYP2C9 inh: inactive; PostGolgi ctrl: inactive; CYP2C9 act: inactive; CYP2C19 inh: inactive; PostGolgi yeast: inactive; CYP2C19 act: inactive

Compound activity from PubChem BioAssay.
